In the library only some 9.8% were active in any assay of this set; here they are far more common.
HTT ATP protect – qHTS Multiplex Assay to Identify Dual Action Probes in a Cell Model of Huntington: Cytoprotection (ATP). PC12 HTT-Q103 induced, cytoprotection, ATP luminescence, 40 h. Potency, µM (titrated, usually from 56.4 µM), actives largely listed as activators. hit rate 0.14% among 230,000. AID 1471, 2008; active = well fitted curve in the direction sought with a large enough effect; inconclusive = small, poorly fitted or top-dose-only effect, or another doubt; inactive = no such curve, though single readings can be large; an effect the other way counts as inactive or inconclusive; note: nearly all actives have a fitted effect of over 45% in size
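PC12 cells with ecdysone-inducible HTT exon 1 Q103-GFP, induced with 100 nM tebufenozide and co-treated with library compounds in a dose series (1536-well, 1500 cells/well). Cytoprotection read as ATP content by ATPlite luminescence.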
HttQ103 aggreg – qHTS Multiplex Assay to Identify Dual Action Probes in a Cell Model of Huntington: Aggregate Formation (GFP). PC12 HttQ103-GFP aggregates, Acumen cytometry, 40 h. Potency, µM (series often up to 46.1 µM), most hits filed as inhibitors. hit rate 1.1% among 220,000. AID 1688, 2009; active = well fitted curve in the direction sought with a large enough effect; inconclusive = small, poorly fitted or top-dose-only effect, or another doubt; inactive = no such curve, though single readings can be large; an effect the other way counts as inactive or inconclusive; note: nearly all actives have a fitted effect of over 60% in size
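Inducible Q103 Huntingtin exon 1–GFP PC12 line, 1500 cells/well in phenol red free DMEM with 5% equine and 5% calf serum. Tebufenozide 100 nM induced expression; compounds titrated; aggregates quantified by cytometry.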
CBFb RUNX1 block – qHTS Assay for Compounds Blocking the Interaction Between CBF-beta and RUNX1 for the Treatment of Acute Myeloid Leukemia; Runt-related transcription factor 1 (Homo sapiens) + Core-binding factor subunit beta …; AlphaScreen CBFb-His/RUNX1-biotin binding, biochemical; Potency, µM (series often up to 59.8 µM), most hits filed as inhibitors; 230,000 tested, under 10 active; AID 1477, 2009; active = well fitted curve in the direction sought with a large enough effect; inconclusive = small, poorly fitted or top-dose-only effect, or another doubt; inactive = no such curve, though single readings can be large; an effect the other way counts as inactive or inconclusive
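Read-out: AlphaScreen. Format: His-CBF-beta with biotinylated RUNX1 (30 nM each) preincubated 20 min, compound 15 min, Ni-chelate plus streptavidin beads 90 min; room temperature throughout.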
JMJD2E inh – qHTS Assay for Inhibitors of Human Jumonji Domain Containing 2E (JMJD2E); Lysine-specific demethylase 4E (Homo sapiens), B2RXH2; JMJD2E catalytic domain, FDH-coupled NADH fluorescence (FDH is formaldehyde dehydrogenase); Potency, µM (titrated, usually from 57.1 µM), actives largely listed as inhibitors; hit rate 1.6% among 230,000; AID 2147, 2009; note: nearly all actives have a fitted effect of over 50% in size
HPGD block – qHTS Assay for Inhibitors of HPGD (15-Hydroxyprostaglandin Dehydrogenase) | hit rate 4.3% among 150,000 | AID 894, 2007 | Potency, µM, hits mostly inhibitors | purified HPGD, NADH fluorescence kinetic, PGE2 substrate
Target sequence (P15428 whole entry, looked up): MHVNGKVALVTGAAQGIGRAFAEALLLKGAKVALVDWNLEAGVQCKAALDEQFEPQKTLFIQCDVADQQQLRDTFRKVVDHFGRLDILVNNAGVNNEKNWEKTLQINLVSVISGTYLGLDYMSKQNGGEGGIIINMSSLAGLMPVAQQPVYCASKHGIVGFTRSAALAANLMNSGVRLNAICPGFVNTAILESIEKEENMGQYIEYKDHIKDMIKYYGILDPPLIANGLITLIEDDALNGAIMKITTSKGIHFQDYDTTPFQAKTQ
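NADH formation kinetics: reaction with 30 uM PGE2 and 1 mM NAD+ (final), 20 nM enzyme, Tris-HCl pH 8 with Tween 20, after 15 min compound preincubation at room temperature. Fluorescence change, last versus first of five reads.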
ALDH1A1 inh – qHTS Assay for Inhibitors of Aldehyde Dehydrogenase 1 (ALDH1A1); Purified ALDH1A1, NADH fluorescence, propionaldehyde substrate; Aldehyde dehydrogenase 1A1 (Homo sapiens), P00352; hit rate 7.3% among 220,000; Potency, µM (series often up to 75.3 µM), hits mostly inhibitors
Target sequence (P00352 whole entry, looked up): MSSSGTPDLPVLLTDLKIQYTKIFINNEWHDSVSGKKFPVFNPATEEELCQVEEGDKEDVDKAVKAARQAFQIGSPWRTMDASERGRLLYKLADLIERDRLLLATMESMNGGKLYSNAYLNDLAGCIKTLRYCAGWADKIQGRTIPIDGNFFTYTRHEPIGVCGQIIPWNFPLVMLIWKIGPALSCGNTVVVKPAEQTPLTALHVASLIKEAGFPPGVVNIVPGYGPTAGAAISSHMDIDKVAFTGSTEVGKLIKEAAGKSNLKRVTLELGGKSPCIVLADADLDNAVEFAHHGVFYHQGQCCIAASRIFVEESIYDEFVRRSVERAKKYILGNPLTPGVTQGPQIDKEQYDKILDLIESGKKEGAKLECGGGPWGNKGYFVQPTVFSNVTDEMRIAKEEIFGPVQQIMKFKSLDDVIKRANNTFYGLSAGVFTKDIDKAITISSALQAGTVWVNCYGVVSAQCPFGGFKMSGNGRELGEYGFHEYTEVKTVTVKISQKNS
Of the large screens only hits and unclear results are named; the others gave an inactive call; ! = a repeat was not active. Unless noted, calls come from the whole dose curve; as a rule, active = well fitted inhibition curve with a large enough effect (not every such curve was filed as active); inconclusive = small, poorly fitted or top-dose-only effect, or another doubt; inactive = no such curve, though single readings can be large or run the other way.

CC(=O)Nc1cc(C(=O)N(C)Cc2ccco2)ccc1Sc1ccc(C)cc1	none
Cc1ccc(-c2ccc(SCC(=O)c3ccccc3)nn2)cc1	HPGD block inconclusive, ALDH1A1 inh inconclusive
COC(=O)C1=C(C)NC(C)=C(C(=O)OC)C1c1ccc(NC(C)=O)cc1	HttQ103 aggreg 3.2µM, JMJD2E inh inconclusive, ALDH1A1 inh inconclusive
COC(=O)c1c(C)c2c(c(C)c1O)OC(=O)c1c(C)c(Cl)c(O)c(Cl)c1O2	HPGD block 7.1µM! (no result: HttQ103 aggreg)
CS(=O)(=O)N1CCC[C@@]2(CCN(c3ccccn3)C2)C1	HPGD block inconclusive, ALDH1A1 inh inconclusive (no result: HttQ103 aggreg, CBFb RUNX1 block, JMJD2E inh)
CCOC(=O)c1c(C)c(C(=O)NCc2ccc3c(c2)OCO3)c(C)n1CC	ALDH1A1 inh inconclusive (no result: HTT ATP protect)
CCS(=O)(=O)c1ccc2c(c1)N(S(C)(=O)=O)CC(C(=O)NN)O2 (stereo unspecified)	ALDH1A1 inh 0.56µM (no result: HTT ATP protect, HPGD block)
COc1cccc(C2c3[nH]c4ccccc4c3CCN2C(=O)Cn2cncn2)c1OC (stereo unspecified)	ALDH1A1 inh 9.46µM (no result: HPGD block)
Cc1ccc2nc(SCC(=O)N3c4ccccc4CC3C)c(C)cc2c1 (stereo unspecified)	HttQ103 aggreg inconclusive, ALDH1A1 inh 25.1µM
O=C(c1cccc(-c2ccc(O)cc2)c1)N1CCOCC1	HPGD block 16µM
COc1ccccc1NC(=O)CN(Cc1ccco1)C(=O)c1cc2ccccc2o1	ALDH1A1 inh 22µM (no result: HPGD block)
COc1ccc(COc2ccccc2C(=O)NCc2ccccc2)cc1F	HttQ103 aggreg inconclusive, HPGD block 16µM, ALDH1A1 inh inconclusive
Cc1nnc(NC(=O)c2sc3nc(-c4cccs4)cc(C(F)(F)F)c3c2N)s1	JMJD2E inh inconclusive
Cc1ccc2ccc(C(Nc3ccccn3)c3ccccc3)c(O)c2n1 (stereo unspecified)	HttQ103 aggreg inconclusive, JMJD2E inh inconclusive
O=C(Nc1ccc2c(c1)C(=O)N(c1ccccc1)C2=O)C1CCCO1 (stereo unspecified)	ALDH1A1 inh 14.1µM
Cc1ccc(S(=O)(=O)Nc2nc(C)c(C(=O)N/N=C/c3ccccc3)s2)cc1	JMJD2E inh inconclusive (no result: HPGD block)
COC(=O)c1ccccc1Nc1cc(C)nc2nc(C)nn12	HPGD block 1µM
COC(=O)C1=C(C(=O)OC)[C@@H]2Nc3ccccc3[C@@]23C[C@@H](C(=O)OC)N(C(=O)c2ccco2)C3=N1	none (no result: HttQ103 aggreg)
CCOc1ccc(C2C(C#N)=C(N)Oc3cc(C)n(Cc4ccco4)c(=O)c32)cc1OC (stereo unspecified)	ALDH1A1 inh inconclusive
COC(=O)Sc1nc(N2CCOCC2)c2c(c1C#N)CC(C)(C)OC2	JMJD2E inh inconclusive, ALDH1A1 inh 14µM (no result: HPGD block)
CCOC(=O)C1=NN(c2ccccc2)C(=O)C1	none (no result: HPGD block, ALDH1A1 inh)
COc1ccc(C(=O)NNC(=O)CSc2nnc(-c3cccnc3)o2)cc1	none (no result: HPGD block)
CCCS(=O)(=O)c1nnnn1-c1cccc(OC)c1	HttQ103 aggreg 3.5µM, HPGD block 22µM, ALDH1A1 inh 1.4µM
N#Cc1c(SCC(=O)O)nc(N2CCOCC2)c2c1CCCC2	none (no result: HPGD block, ALDH1A1 inh)
COc1ccc(CNC(=S)Nc2cc(C)cc(C)c2)cc1	none
O=C(NCCc1c[nH]c2ccccc12)/C(=C/c1cccnc1)NC(=O)c1cccs1	none (no result: HPGD block)
CCc1nnc(NC(=O)c2ccncc2)s1	none
COC(=O)C1=C(C)N(Cc2ccccc2)C2=C(C(C)=O)C[C@@](O)(C(=O)OC)C(=O)N2C1c1ccccc1 (stereo partly specified)	none (no result: HttQ103 aggreg, JMJD2E inh, HPGD block)
O=C(O)c1ccccc1N[C@H](c1ccccc1)c1ccc2cccnc2c1O	HPGD block inconclusive, ALDH1A1 inh inconclusive (no result: HttQ103 aggreg, CBFb RUNX1 block, JMJD2E inh)
COc1cc(NS(=O)(=O)c2ccc(NC(=S)NC(=O)c3sc4cc(F)ccc4c3Cl)cc2)nc(OC)n1	HttQ103 aggreg inconclusive, HPGD block 15.8µM, ALDH1A1 inh 8.91µM
COc1ccc(Nc2oc(COc3ccc(OC)cc3)nc2C#N)cc1	HPGD block inconclusive
COc1ccccc1N1CCN(C(=O)c2cc3c(s2)CCC3)CC1	ALDH1A1 inh 20µM
CC(C)n1nc(C(=O)Nc2nnc(SCc3c(Cl)cccc3Cl)s2)c2ccccc2c1=O	JMJD2E inh inconclusive, ALDH1A1 inh inconclusive
COc1cc2c(C#N)c(N3CCN(c4ccccc4OC)CC3)nc(N)c2c(N)n1	HttQ103 aggreg 11µM, CBFb RUNX1 block inconclusive, JMJD2E inh inconclusive, HPGD block inconclusive, ALDH1A1 inh inconclusive
Cc1nc2oc(C(=O)c3ccccc3)c(N)c2c2c1COC(C)(C)C2	ALDH1A1 inh 14µM
Cc1ccc(S(=O)(=O)NC2c3cccc4cccc(c34)C2Sc2n[nH]c(N)n2)cc1 (stereo unspecified)	ALDH1A1 inh 3.98µM
O=S(=O)(N/N=C/c1ccc2c(c1)OCCO2)c1ccc(Cl)cc1	none
COc1cc2c3nnc(-c4ccc(F)cc4)c-3cn(Cc3ccccc3F)c2cc1OC	HttQ103 aggreg 7.1µM, JMJD2E inh inconclusive (no result: HPGD block)
CCCN1CCC(NC(=S)Nc2ccc(S(N)(=O)=O)cc2)CC1	none (no result: HPGD block)
COc1ccc(NC(=O)CCCn2c(=O)c3sccc3n(Cc3cccc(C)c3)c2=O)cc1	ALDH1A1 inh 2µM
CC(=O)Nc1ccc(Nc2cc(C(C)C)nc3c(-c4ccccc4)c(C)nn23)cc1	JMJD2E inh inconclusive (no result: HPGD block, ALDH1A1 inh)
CCn1c(CNC(=O)c2cccs2)nnc1SCC(=O)NCCc1ccccc1	none
COc1cccc(CS(=O)(=O)c2nnnn2C2CCCCC2)c1	none (no result: HttQ103 aggreg)
O=C(NCc1ccc(Cl)cc1)C1CCN(S(=O)(=O)c2cc([N+](=O)[O-])ccc2Cl)CC1	ALDH1A1 inh 1.4µM
Cc1ccccc1C(=O)NNC(=S)NC(=O)c1cccnc1	ALDH1A1 inh 25µM
COC(=O)CC1Sc2ccccc2NC1=O (stereo unspecified)	HttQ103 aggreg inconclusive
COC(=O)c1ccc(C(NC(=O)OCc2ccccc2)/C(=C/[C@@H](C)C(=O)NCc2ccc(S(C)(=O)=O)cc2)c2cccnc2)cc1 (stereo partly specified)	ALDH1A1 inh inconclusive (no result: HttQ103 aggreg)
NC(=O)C[n+]1cccc(/C=N/O)c1	none (no result: HPGD block)
Cc1nc([N+](=O)[O-])c(Sc2nc3ccccc3[nH]2)n1Cc1ccccc1	HTT ATP protect inconclusive, HttQ103 aggreg inconclusive
CSC(=Nc1cccc(C)c1)NC#N	none
O=C(Nc1ccc2oc(=O)ccc2c1)c1ccc(-c2ccc(Cl)cc2)o1	ALDH1A1 inh 8.9µM (no result: HPGD block)

High-throughput results (PubChem)
